High-throughput results deposited in PubChem by National Center for Advancing Translational Sciences (NCATS).
Pf growth 48h – Primary qHTS for delayed death inhibitors of the malarial parasite plastid, 48 hour incubation; P. falciparum luciferase growth in erythrocytes, 48 h; Potency, µM (doses to about 28.7 µM), for inactives: at the highest dose activity change, negative = inhibition, usual class: inhibitors; actives 5.9% (n = 310,000); note: potency is the fitted concentration of half-maximal effect; % is set by controls: 0 for no effect and ±100 for the full control effect
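A one-generation exposure of luciferase-tagged malaria parasites in RPMI 1640/Albumax erythrocyte culture, 37 C and 5% CO2. Inhibition is inferred from decreased luminescence after adding detection reagent.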
HCV inhibitor – qHTS Assay for Inhibitors of Hepatitis C Virus (HCV); Huh7.5.1 HCVcc-Cre infection, luciferase reporter, 44 h; Potency, µM (series often up to 41.8 µM), for the others: at the top dose activity change, negative = inhibition, actives largely listed as inhibitors; actives 3.4% (n = 340,000); note: potency is the fitted concentration of half-maximal effect; % is set by controls: 0 for no effect and ±100 for the full control effect
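Luciferase read-out (15 sec integration) after a 15 min room-temperature substrate step quantifies HCVcc-Cre infection. Cells, 1,000 per well, had compound added 4 h post-plating, then virus at ~0.5 moi, and were cultured 44 h.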
Pf growth 96h – Primary qHTS for delayed death inhibitors of the malarial parasite plastid, 96 hour incubation | P. falciparum luciferase reporter growth, 96 h | Potency, µM (series often up to 28.7 µM), without a hit: at the highest dose activity change, negative = inhibition, usual class: inhibitors | actives 6.9% (n = 320,000) | AID 504834, 2011; note: potency is the fitted concentration of half-maximal effect; % is set by controls: 0 for no effect and ±100 for the full control effect
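Plates of compound plus infected erythrocytes (2% hematocrit, 0.05% parasitemia final) incubate 96 hours, 37 C, 5% CO2. Detection reagent added; reduced luminescence from the parasites' luciferase reporter flags inhibition.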
Shiga toxin inh – A qHTS for Small Molecule Inhibitors of Shiga Toxin; Vero cells, Shiga toxin protein synthesis inhibition reporter; inhibition, % at 38.7 µM; actives 9.2% (n = 290,000); AID 2315, 2010; in the data active = inhibition mostly above about 28%, no sharp cut-off; inactive = mostly below about 43%; note: 0% is about no effect
CHX counter – Cycloheximide Counterscreen for Small Molecule Inhibitors of Shiga Toxin; actives 12% (n = 300,000); max response, %; cell reporter, cycloheximide protein synthesis inhibition counterscreen; AID 2314, 2010; in the data active = max response mostly above about 13%, no sharp cut-off; inactive = mostly below about 14%; note: read at 38.3 µM for the half of the compounds with a filed dose; 0% is about no effect
AMA1 RON2 block – qHTS for Inhibitors of AMA1-RON; Towards Development of Antimalarial Drug Lead: Primary Screen | actives 0.2% (n = 360,000) | AID 720542, 2013 | Plasmodium falciparum AMA1 (3D7) - RON2 peptide interaction | AlphaScreen AMA1-biotinylated RON2 peptide binding | Potency, µM (series often up to 58.2 µM), without a hit: top-dose activity change, negative = inhibition, actives largely listed as inhibitors;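 note: potency is the fitted concentration of half-maximal effect; 0% = vehicle wells and -100% = peptide control; nearly all actives have a fitted effect of over 45% in size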
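AMA1 (3D7) with his tag at 25 nM final met compounds first, then biotinylated RON2 peptide at 25 nM; detection used donor plus acceptor beads, 10 µg/mL apiece, read by AlphaScreen after 30 min at room temperature.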
Active calls of the source: *; ? = inconclusive; / = no result shown; + = active, no number; [ ] = dose if it differs, or a comment. The list is not random: actives were taken first. Their share in the collection is about 21%. Unless noted, calls come from the whole dose curve; as a rule, active = well fitted curve in the direction sought with a large enough effect; inconclusive = small, poorly fitted or top-dose-only effect, or another doubt; inactive = no such curve, though single readings can be large; an effect the other way counts as inactive or inconclusive.

SMILES	Pf growth 48h	HCV inhibitor	Pf growth 96h	Shiga toxin inh	CHX counter	AMA1 RON2 block
Cc1cc(C)c2c(=O)[nH]c(SCC(=O)c3ccc(F)c(C)c3)nc2n1	29%	20%	22%	-2	12	6%
CCc1ccc(Nc2nnc(SCC(=O)Nc3cccc(S(=O)(=O)NC4=NCCCCC4)c3)s2)cc1	17%	?	?	+	49*	7%
CC1CCC(NC(=O)CCN2C(=O)C3CC=CCC3C2=O)CC1 (stereo not drawn)	/	36%	/	/	/	-4%[11.6 µM]
COc1ccc(C2=Nc3ccccc3NC(=O)C2N(CCc2ccccc2)C(=O)c2cccs2)cc1 (stereo not drawn)	/	/	/	/	/	-9%
O=C(Nc1cccc(Cl)c1Cl)c1ccc(-c2ccccc2)cc1	26%	23%	273%	9	8	0%
O=C(Nc1ccc2c(c1)OCCO2)c1ccc(Br)s1	226%	?	10%	40*	55*	4%
CCOc1ccccc1C(=O)N(Cc1cccs1)C1CCS(=O)(=O)C1 (stereo not drawn)	-8%	?	16%	-12	-1	-8%
O=S(=O)(Nc1cccc2cccnc12)c1ccccc1	3.7µM*	?	46%	11	19	43%
Nc1cc(=O)[nH]c(SCc2csc(-c3ccccc3)n2)n1	15%	?	32%	42	8	0%[2.32 µM]
COc1ccc(NC(=O)CSCc2cc(=O)n3cc(C)sc3n2)cc1	11%	18%	41%	-2	10	11%
CN(c1ccccc1)S(=O)(=O)c1ccc(Cl)c(C(=O)OCC(=O)c2c(N)n(C)c(=O)n(C)c2=O)c1	/	?	/	/	/	-1%
COC(=O)c1ccccc1S(=O)(=O)N(Cc1cc2cc3c(cc2[nH]c1=O)OCO3)C1CCCCC1	8.3µM*	-14%	11%	-9	11	/
O=C(N/N=C/c1ccc2ncccc2c1)c1cccc([N+](=O)[O-])c1	-7%	-17%	-2%	22	7	5%
COC(=O)C1=C(C)N(Cc2ccccc2)C(=NCCCCO)N[C@H]1c1cccc(C(F)(F)F)c1	?	?	?	-5	-2	-3%
Cc1[nH]c2ccc(Br)cc2c(=O)c1CN1CCCCCC1	10µM*	-21%	64%	-7	-6	0%
Cc1ccc(OCC(=O)NNC(=O)c2ccco2)c(C)c1	6%	10%	4%	14	14*	31%
COc1ccc(CCNC(=O)c2cnc3ccccn3c2=O)cc1	12%	4%[8.37 µM]	?	-13	-2	-2%
Cc1ccc(-n2nc3c(=O)n(CCCC(=O)NCC(C)c4ccccc4)nc(C)c3c2C)cc1 (stereo not drawn)	?	22µM*	6%	22	5	-5%
Cc1cccc(NC(=O)c2cccc(S(=O)(=O)N(C)C3CCCCC3)c2)n1	/	/	/	/	/	130%
CN(C)S(=O)(=O)c1cccc(CSCc2cccc(S(=O)(=O)N(C)C)c2)c1	-5%	2.2µM*	-7%	-7	1	-3%
CNC(=O)C[C@H]1C(=O)N(c2ccccc2)C[C@@H]1C	/	/	/	/	/	6%
O=C(Nc1nc(-c2ccccc2)cs1)c1ccccc1NS(=O)(=O)c1ccc(F)cc1	13µM*	?	3.7µM*	27	1	-18%
Cc1cc(-c2nc3ccccc3o2)c2ccccc2n1	10%	14µM*	?	13	-3	8%
Cc1cc(C)nc(/N=C(\N)Nc2ccc([N+](=O)[O-])cc2)n1	4%	-24%	10%	14	-3	3%
CCN(CC)C(=O)CN(c1cc2c(cc1OC)oc1ccccc12)S(=O)(=O)c1ccc(C)cc1	12µM*	?	/	-9	7	-14%
SMILES	Pf growth 48h	HCV inhibitor	Pf growth 96h	Shiga toxin inh	CHX counter	AMA1 RON2 block
CCOC(=O)N1CCC(N2C(=O)c3ccc(C(=O)NCc4ccco4)cc3C2=O)CC1	13%	4%	12µM*	17	-5	0%
C/C(=N/NC(=O)c1ccoc1C)c1ccc(NC(=O)c2ccncc2)cc1	105%	-2%	51%	104*	63*	17%
COc1cc(CN2CCC(CCC(=O)NC3CC3)CC2)cc(Cl)c1OC	-15%	-3%	0%	/	-4	3%
CSc1nc2ncncc2[nH]1	/	20%	/	/	/	-5%
COc1ccc(-c2csc3nc[nH]c(=O)c23)cc1	56%	-13%	45%	18	2	-2%
Cc1ccccc1C(=O)NC1CCN(CC(=O)Nc2ccc(Br)cc2)CC1	-20%	-18%	3%	1	2	-9%
CCCCN(CCCC)S(=O)(=O)c1ccc(NC(=O)Cc2cccs2)cc1	?	?	/	27	35*	4%
COc1ccnc(N2CCN(c3cccc(C(F)(F)F)c3)CC2)c1C#N	16%	19%	49%	25	-1	9%
Cc1cccc(CN2C(=O)c3ccccc3S(=O)(=O)c3ccc(C(=O)NCCCN4CCCC4)cc32)c1	10µM*	6%	?	-5	-1	-11%
O=C(Nc1ccc(S(=O)(=O)N2CCCC2)cc1)C1CC(=O)N(c2ccc(F)cc2)C1 (stereo not drawn)	?	-18%	7%	-2	8	-4%
COc1ccc(Nc2nnc(Cc3ccc(Cl)cc3)c(=O)[nH]2)c(OC)c1	-21%	?	94%	-5	3	5%
COc1ccc(-c2csc3ncnc(Cl)c23)cc1	1.3µM*	-1%	19%	-26	-3	17%
CCc1nc2ccc(C(=O)NCc3ccccc3OC)cn2c1N(CC)CCOC	/	/	/	/	/	0%
COc1cc(C(=O)/C=C/c2cccnc2)c([N+](=O)[O-])cc1OC	2.9µM*	?	?	/	/	-8%
Fc1ccc(/C=C2\CCCC3=C2Nc2ncnn2C3c2ccc(F)cc2)cc1 (stereo not drawn)	13µM*	?	?	-8	-2	28%
CCOC(=O)C1CCN(c2nc(-c3ccccc3)nc3c2oc2ccccc23)CC1	?	-9%	/	-20	-2	-5%
O=C(Cn1cnc2c(oc3ccccc32)c1=O)NCC1CCCO1 (stereo not drawn)	18%	1%	?	-5	6	13%
N#C/C(=C/c1cc(Br)cs1)C(=O)NCC1CCCO1 (stereo not drawn)	19%	6%	49%	-10	5	-5%
CCOc1ccc(-c2cc(CCCC(=O)NCCc3ccccc3)no2)cc1	/	-5%	/	52	8	-3%
CC(C)CC1C(=O)N(Cc2cn(CCC3OCCCO3)nn2)CCS(=O)(=O)N1Cc1ccc(-c2ccc(Cl)nc2)cc1 (stereo not drawn)	/	/	/	/	/	-8%
